Reference: PubChem BioAssay AID1159580 (chemical genetic matrix, 2015)
Among all 5,500 compounds or so, about 2,000 (36%) were called active. About 18% were inconclusive and are not listed. The list shows a part of the results. Values without a mark were called inactive. No stated cut-off is given here; in the data, active means normalized growth mostly below about 0.91 (no sharp cut-off); inconclusive means no clear call, values can overlap the other calls; inactive means mostly above about 0.92.

Assay: chemical genetic growth profiling, strain panel (AID 1159580);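 further: tested at 20 µM; growth read once vehicle control cultures reached saturation at 30 °C; 1 = growth at the plate median or of vehicle wells; lower values mean less growth of the strain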
Conditions: S. cerevisiae deletion strains, growth OD
[1] = locus YAR019C, strain CDC15, active compounds read low
[2] = locus YBL105C, strain PKC1, active compounds read low
[3] = locus YBR135W, strain CKS1, active compounds read low
[4] = locus YBR136W, strain MEC1, active compounds read low
[5] = locus YBR160W, strain CDC28, active compounds read low
[6] = locus YDL017W, strain CDC7, active compounds read low
[7] = locus YDL028C, strain MPS1, active compounds read low
[8] = locus YDL101C, strain DUN1, active compounds read low
[9] = locus YDL108W, strain KIN28, active compounds read low
[10] = locus YDL132W, strain cdc53, active compounds read low
[11] = locus YDL214C, strain PRR2, active compounds read low
[12] = locus YDR052C, strain DBF4, active compounds read low
[13] = locus YDR054C, strain cdc34, active compounds read low
[14] = locus YDR226W, strain ADK1, active compounds read low
[15] = locus YDR477W, strain SNF1, active compounds read low
[16] = locus YER123W, strain YCK3, active compounds read low
[17] = locus YER133W, strain GLC7, active compounds read low
[18] = locus YFL009W, strain cdc4, active compounds read low
[19] = locus YFL029C, strain CAK1, active compounds read low
[20] = locus YFR003C, strain YPI1, active compounds read low
[21] = locus YFR019W, strain FAB1, active compounds read low
[22] = locus YFR028C, strain CDC14, active compounds read low
[23] = locus YGR040W, strain KSS1, active compounds read low
[24] = locus YGR052W, strain FMP48, active compounds read low
[25] = locus YGR092W, strain DBF2, active compounds read low
[26] = locus YHR030C, strain SLT2, active compounds read low
[27] = locus YHR079C, strain IRE1, active compounds read low
[28] = locus YHR082C, strain KSP1, active compounds read low
[29] = locus YHR205W, strain SCH9, active compounds read low
[30] = locus YIL147C, strain SLN1, active compounds read low
[31] = locus YJL095W, strain BCK1, active compounds read low
[32] = locus YJL128C, strain PBS2, active compounds read low
[33] = locus YJL157C, strain FAR1, active compounds read low
[34] = locus YJR016C, strain ILV3, active compounds read low
[35] = locus YJR066W, strain TOR1 (second series), active compounds read low
[36] = locus YJR066W, strain TOR1, active compounds read low
[37] = locus YKL048C, strain ELM1, active compounds read low
[38] = locus YKL067W, strain YNK1, active compounds read low
[39] = locus YKL101W, strain HSL1, active compounds read low
[40] = locus YKL193C, strain SDS22, active compounds read low
[41] = locus YKL203C, strain TOR2, active compounds read low
[42] = locus YLR113W, strain HOG1, active compounds read low
[43] = locus YLR133W, strain CKI1, active compounds read low
[44] = locus YLR403W, strain SFP1, active compounds read low
[45] = locus YML070W, strain DAK1, active compounds read low
[46] = locus YMR001C, strain CDC5, active compounds read low
[47] = locus YMR205C, strain PFK2 (second series), active compounds read low
[48] = locus YMR277W, strain FCP1, active compounds read low
[49] = locus YNL006W, strain LST8, active compounds read low
[50] = locus YNL020C, strain ARK1, active compounds read low
[51] = locus YNL161W, strain CBK1, active compounds read low
[52] = locus YNL183C, strain NPR1, active compounds read low
[53] = locus YNL207W, strain RIO2, active compounds read low
[54] = locus YNL222W, strain SSU72, active compounds read low
[55] = locus YNL307C, strain MCK1 (second series), active compounds read low
[56] = locus YOL078W, strain AVO1, active compounds read low
[57] = locus YOL136C, strain PFK27, active compounds read low
[58] = locus YOR061W, strain CKA2, active compounds read low
[59] = locus YOR119C, strain RIO1, active compounds read low
[60] = locus YOR231W, strain MKK1, active compounds read low
[61] = locus YOR329C, strain SCD5, active compounds read low
[62] = locus YPL031C, strain PHO85, active compounds read low
[63] = locus YPL153C, strain RAD53, active compounds read low
[64] = locus YPL204W, strain HRR25, active compounds read low
[65] = locus YPL209C, strain IPL1, active compounds read low
[66] = locus YPL256C, strain CLN2, active compounds read low
[67] = locus YPR025C, strain CCL1, active compounds read low
[68] = locus YPR106W, strain ISR1, active compounds read low
[69] = locus YPR111W, strain DBF20, active compounds read low
[70] = strain NNK1, active compounds read low
[71] = strain TSCII, active compounds read low
[72] = locus YAL013W, strain DEP1, active compounds read low
[73] = locus YBR229C, strain ROT2, active compounds read low
[74] = locus YDR150W, strain NUM1, active compounds read low
[75] = locus YEL061C, strain CIN8, active compounds read low
[76] = locus YGR078C, strain PAC10, active compounds read low
[77] = locus YHR087W, strain rtc3, active compounds read low
[78] = locus YJL187C, strain SWE1, active compounds read low
[79] = locus YJR043C, strain POL32, active compounds read low
[80] = locus YJR075W, strain HOC1, active compounds read low
[81] = locus YLR039C, strain RIC1, active compounds read low
[82] = locus YLR058C, strain SHM2 (second series), active compounds read low
[83] = locus YLR085C, strain ARP6, active compounds read low
[84] = locus YLR262C, strain YPT6, active compounds read low
[85] = locus YML094W, strain GIM5, active compounds read low
[86] = locus YMR219W, strain ESC1, active compounds read low
[87] = locus YMR263W, strain SAP30, active compounds read low
[88] = locus YNL153C, strain GIM3, active compounds read low
[89] = locus YNL298W, strain CLA4 (second series), active compounds read low
[90] = locus YNL322C, strain KRE1, active compounds read low
[91] = locus YNR030W, strain Alg12, active compounds read low
[92] = locus YPL055C, strain LGE1, active compounds read low
[93] = locus YPL241C, strain CIN2, active compounds read low
[94] = locus YPR135W, strain CTF4, active compounds read low

## CC1(C)OC(=O)C(=Cc2cccn2-c2ccc(OC(F)(F)F)cc2)C(=O)O1
[1]
  normalized growth: 0.966
[2]
  normalized growth: 0.995
[3]
  normalized growth: 0.996
[4]
  normalized growth: 0.987
[5]
  normalized growth: 0.985
[6]
  normalized growth: 0.999
[7]
  normalized growth: 0.972
[8]
  normalized growth: 0.979
[9]
  normalized growth: 0.989
[10]
  normalized growth: 0.99
[11]
  normalized growth: 0.899
[12]
  normalized growth: 0.989
[13]
  normalized growth: 0.972
[14]
  normalized growth: 0.963
[15]
  normalized growth: 0.898
[16]
  normalized growth: 0.884
[17]
  normalized growth: 0.944
[18]
  normalized growth: 0.96
[19]
  normalized growth: 0.967
[20]
  normalized growth: 0.993
[21]
  normalized growth: 0.942
[22]
  normalized growth: 0.964
[23]
  normalized growth: 0.91
[24]
  normalized growth: 0.921
[25]
  normalized growth: 0.881
[26]
  normalized growth: 0.673 (active)
[27]
  normalized growth: 0.875
[28]
  normalized growth: 0.861
[29]
  normalized growth: 0.801
[30]
  normalized growth: 0.976
[31]
  normalized growth: 0.832
[32]
  normalized growth: 0.918
[33]
  normalized growth: 0.948
[34]
  normalized growth: 0.979
[35]
  normalized growth: 0.987
[36]
  normalized growth: 0.829
[37]
  normalized growth: 0.931
[38]
  normalized growth: 0.915
[39]
  normalized growth: 0.89
[40]
  normalized growth: 0.973
[41]
  normalized growth: 0.989
[42]
  normalized growth: 0.768 (active)
[43]
  normalized growth: 0.923
[44]
  normalized growth: 0.92
[45]
  normalized growth: 0.909
[46]
  normalized growth: 0.97
[47]
  normalized growth: 0.93
[48]
  normalized growth: 0.954
[49]
  normalized growth: 0.975
[50]
  normalized growth: 0.922
[51]
  normalized growth: 0.982
[52]
  normalized growth: 0.894
[53]
  normalized growth: 0.986
[54]
  normalized growth: 0.98
[55]
  normalized growth: 0.887
[56]
  normalized growth: 0.973
[57]
  normalized growth: 0.908
[58]
  normalized growth: 0.916
[59]
  normalized growth: 0.936
[60]
  normalized growth: 0.827
[61]
  normalized growth: 0.986
[62]
  normalized growth: 0.914
[63]
  normalized growth: 0.916
[64]
  normalized growth: 0.923
[65]
  normalized growth: 0.991
[66]
  normalized growth: 0.782 (active)
[67]
  normalized growth: 1
[68]
  normalized growth: 0.967
[69]
  normalized growth: 0.939
[70]
  normalized growth: 0.976
[71]
  normalized growth: 0.968

## N#C/C(=C\c1cccn1-c1ccc(OC(F)(F)F)cc1)S(=O)(=O)c1ccccc1
[72]
  normalized growth: 1.05
[73]
  normalized growth: 1
[8]
  normalized growth: 0.982
[74]
  normalized growth: 1.03
[75]
  normalized growth: 1.02
[76]
  normalized growth: 1.02
[26]
  normalized growth: 1.04
[77]
  normalized growth: 1.02
[78]
  normalized growth: 1.01
[79]
  normalized growth: 0.986
[80]
  normalized growth: 0.988
[81]
  normalized growth: 1
[82]
  normalized growth: 0.995
[83]
  normalized growth: 1.23 [resistant] (active)
[84]
  normalized growth: 0.976
[85]
  normalized growth: 1.07
[86]
  normalized growth: 1.01
[87]
  normalized growth: 1
[88]
  normalized growth: 1.03
[89]
  normalized growth: 1.03
[90]
  normalized growth: 1
[91]
  normalized growth: 1.05
[92]
  normalized growth: 1.14
[93]
  normalized growth: 1.09
[94]
  normalized growth: 1.38 [resistant] (active)

## N#C/C(=C\c1ccc(Oc2ccccc2)nc1)S(=O)(=O)c1ccccc1
[72]
  normalized growth: 0.996
[73]
  normalized growth: 1
Locus YCL061C, strain MRC1, active compounds read low
  normalized growth: 0.976
[8]
  normalized growth: 1
[74]
  normalized growth: 0.984
[75]
  normalized growth: 1.01
[76]
  normalized growth: 1
[26]
  normalized growth: 0.978
[77]
  normalized growth: 1
[78]
  normalized growth: 0.993
[79]
  normalized growth: 0.981
[80]
  normalized growth: 0.99
Locus YKL190W, strain CNB1, active compounds read low
  normalized growth: 1
[81]
  normalized growth: 0.95
[82]
  normalized growth: 1.01
[83]
  normalized growth: 0.998
[84]
  normalized growth: 1.02
[85]
  normalized growth: 1.02
[86]
  normalized growth: 1
[87]
  normalized growth: 0.956
Locus YMR307W, strain GAS1, active compounds read low
  normalized growth: 0.884
[88]
  normalized growth: 0.993
[89]
  normalized growth: 0.939
[90]
  normalized growth: 1
[91]
  normalized growth: 0.997
Locus YOL006C, strain TOP1, active compounds read low
  normalized growth: 0.922
[92]
  normalized growth: 0.988
[93]
  normalized growth: 0.996
[94]
  normalized growth: 0.955

## CC1(C)OC(=O)C(=Cc2cccn2-c2ccc(C(F)(F)F)cc2)C(=O)O1
[1]
  normalized growth: 1.01
[2]
  normalized growth: 1.03
[3]
  normalized growth: 1.04
[4]
  normalized growth: 1.03
[5]
  normalized growth: 1.02
[6]
  normalized growth: 1.04
[7]
  normalized growth: 1.01
[8]
  normalized growth: 1
[9]
  normalized growth: 1.02
[10]
  normalized growth: 1.03
[11]
  normalized growth: 0.913
[12]
  normalized growth: 1.01
[13]
  normalized growth: 1.02
[14]
  normalized growth: 1.03
[15]
  normalized growth: 0.908
[16]
  normalized growth: 0.896
[17]
  normalized growth: 0.963
[18]
  normalized growth: 1.02
[19]
  normalized growth: 0.998
[20]
  normalized growth: 1.03
[21]
  normalized growth: 0.941
[22]
  normalized growth: 0.999
[23]
  normalized growth: 0.921
[24]
  normalized growth: 0.954
[25]
  normalized growth: 0.921
[26]
  normalized growth: 0.686 (active)
[27]
  normalized growth: 0.86
[28]
  normalized growth: 0.901
[29]
  normalized growth: 0.775
[30]
  normalized growth: 1.02
[31]
  normalized growth: 0.844
[32]
  normalized growth: 0.931
[33]
  normalized growth: 0.946
[34]
  normalized growth: 1.01
[35]
  normalized growth: 0.958
[36]
  normalized growth: 0.844
[37]
  normalized growth: 0.88
[38]
  normalized growth: 0.912
[39]
  normalized growth: 0.885
[40]
  normalized growth: 1.02
[41]
  normalized growth: 1.01
[42]
  normalized growth: 0.711 (active)
[43]
  normalized growth: 0.916
[44]
  normalized growth: 0.898
[45]
  normalized growth: 0.912
[46]
  normalized growth: 1
[47]
  normalized growth: 0.93
[48]
  normalized growth: 1
[49]
  normalized growth: 1
[50]
  normalized growth: 0.914
[51]
  normalized growth: 1.03
[52]
  normalized growth: 0.917
[53]
  normalized growth: 1.03
[54]
  normalized growth: 1.02
[55]
  normalized growth: 0.859
[56]
  normalized growth: 1.01
[57]
  normalized growth: 0.884
[58]
  normalized growth: 0.818
[59]
  normalized growth: 0.944
[60]
  normalized growth: 0.83
[61]
  normalized growth: 1.03
[62]
  normalized growth: 0.917
[63]
  normalized growth: 0.901
[64]
  normalized growth: 0.905
[65]
  normalized growth: 1.03
[66]
  normalized growth: 0.777 (active)
[67]
  normalized growth: 1.03
[68]
  normalized growth: 0.99
[69]
  normalized growth: 0.964
[70]
  normalized growth: 0.988
[71]
  normalized growth: 0.991
